Screens as filed in PubChem BioAssay.
Compounds with a hit are over-represented: about 12% of the library has one in this group of screens.
HP1b binding inh – HP1-beta chromodomain-methylated histone interaction inhibition. P83916. AlphaScreen HP1-beta / biotin-H3K9me3 peptide binding. Potency, µM (series often up to 114 µM), for the others: top-dose activity change, negative = inhibition, actives largely listed as inhibitors. 390,000 compounds, 0.56% hits; further: nearly all actives have a fitted effect of over 70% in size
Target sequence (P83916 whole entry, looked up): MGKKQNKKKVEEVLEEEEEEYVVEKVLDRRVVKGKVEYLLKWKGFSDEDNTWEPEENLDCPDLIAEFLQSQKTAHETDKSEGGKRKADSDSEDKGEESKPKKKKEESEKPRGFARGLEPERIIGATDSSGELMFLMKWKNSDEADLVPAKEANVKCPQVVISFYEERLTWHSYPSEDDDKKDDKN
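Compound inhibition of the preformed complex between 50 nM HP1-beta and 50 nM biotinylated H3K9me3 peptide was read by AlphaScreen. Buffer was PBS pH 7.4 with 0.01% Tween-20. Incubations ran 30 min at room temperature, with 10 ug/mL donor/acceptor beads.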
JMJD2A Tudor – JMJD2A Tudor domain (human) inhibition. O75164. AlphaScreen JMJD2A-Tudor / H3K4me3 peptide binding. Potency, µM (titrated, usually from 114 µM), without a hit: top-dose activity change, negative = inhibition, most hits filed as inhibitors. 390,000 compounds, 4.4% hits; further: on the % scale 0 is the no-effect control and ±100 the full control effect; nearly all actives have a fitted effect of over 50% in size
Sfp inh – Sfp phosphopantetheinyl transferase inhibition; Q9F4F7; Biochemical Sfp PPTase activity, qHTS; Potency, µM, without a hit: largest response in the series, negative = inhibition, most hits filed as inhibitors; 310,000 compounds, 3.5% hits;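 further: the enzyme is Sfp with the accession as filed and its product quenches rhodamine fluorescence; 0% = enzyme reaction without inhibitor and -100% = no enzyme wells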
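Sfp 15 nM + cpd, 15 min RT; start w/ rhodamine-CoA 5 uM, BHQ-2-YbbR 12.5 uM (final); 50 mM Hepes pH 7.6, 10 mM MgCl2, 0.01% NP-40, 0.01% BSA; read 525/598 nm at 0 and 30 min.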
L3MBTL1 block – inhibitors of human L3MBTL1; Q9Y468; AlphaScreen L3MBTL1–H3K9me1 peptide binding; Potency, µM (top dose mostly 57.1 µM), without a hit: at the highest dose activity, negative = inhibition, most hits filed as inhibitors; 230,000 compounds, 0.66% hits; further: on the % scale 0 is the no-effect control and ±100 the full control effect; nearly all actives have a fitted effect of over 60% in size
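Displacement of a biotinylated histone H3(1-15) peptide monomethylated at Lys9 (75 nM) from L3MBTL1 (50 nM) was measured by AlphaScreen after a 30 min room-temperature compound incubation; cefsulodin titration served as intraplate control.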
G9a block – blocks human histone lysine methyltransferase G9a; Q96KQ7; G9a H3K9 monomethylation, AlphaScreen, 2 h; Potency, µM (titrated, usually from 102 µM), for the others: at the highest dose activity, negative = inhibition, actives largely listed as inhibitors; 350,000 compounds, 8.8% hits; AID 504332; further: on the % scale 0 is the no-effect control and ±100 the full control effect; nearly all actives have a fitted effect of over 75% in size
Target sequence (Q96KQ7 913-1193 limits assumed): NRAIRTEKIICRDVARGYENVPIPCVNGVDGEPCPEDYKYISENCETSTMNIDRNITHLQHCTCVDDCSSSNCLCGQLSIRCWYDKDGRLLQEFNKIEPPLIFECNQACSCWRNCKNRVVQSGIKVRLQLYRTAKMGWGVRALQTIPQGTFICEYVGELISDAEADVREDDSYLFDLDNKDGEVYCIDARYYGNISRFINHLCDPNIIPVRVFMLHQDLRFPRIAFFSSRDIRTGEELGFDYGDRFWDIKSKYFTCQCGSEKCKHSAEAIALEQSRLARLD
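Compounds were preincubated with 20 nM G9a for 15 min, after which biotinylated H3K9 peptide (500 nM) and SAM (20 uM) started a 2 h room-temperature reaction. Monomethylated product was quantified by antibody-based AlphaScreen chemiluminescence.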
BAZ2B inh – BAZ2B (human) inhibition. AlphaScreen BAZ2B-H3K14Ac peptide displacement. Potency, µM (top dose mostly 114 µM), inactives show top-dose activity change, negative = inhibition, hits mostly inhibitors. 360,000 compounds, 4.4% hits; further: on the % scale 0 is the no-effect control and ±100 the full control effect; nearly all actives have a fitted effect of over 60% in size
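Inhibition is scored as reduced AlphaScreen emission. The BAZ2B/b-H3(5-23)K14Ac complex (50 nM each) in PBS pH 7.4, 0.01% Tween-20 meets compound (up to 110 uM) for 30 min at RT before bead addition.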
* marks the source's active call; other numbers are inactive results; ? = inconclusive; . = no result given; [ ] = another dose, or the depositor's remark. The call rests on the fitted dose curve; in most records, active means well fitted curve in the direction sought with a large enough effect; inconclusive means small, poorly fitted or top-dose-only effect, or another doubt; inactive means no such curve, though single readings can be large; an effect the other way counts as inactive or inconclusive. Potency means the concentration at half of the fitted maximal effect.

SMILES | HP1b binding inh | JMJD2A Tudor | Sfp inh | L3MBTL1 block | G9a block | BAZ2B inh
COc1ccccc1Nc1nc(N)nc(CN2CCCCCC2)n1 | 16% | -17%[11.4 µM] | -14% | ? | ? | 13µM*
CC(C)(C)OC(=O)N1CCC(NC(=O)c2nc[nH]c2C(=O)N2CCN(C(=O)OC(C)(C)C)CC2)CC1 | 16% | -29% | . | 3% | -5%[2.33 µM] | 0%
COC(=O)c1c(NC(=O)C(=O)N2CCOCC2)sc2c1CCCC2 | 22% | -13% | -19% | . | 39% | -14%
O=C1C=CC(=O)N1N(c1ccccc1)c1ccccc1 | ? | 18µM* | 32µM* | 0% | 1.8µM* | 32µM*
CC1CCC(NC(=O)c2nn(C)c3c2CSc2ccccc2-3)CC1 (stereo not given) | 37% | -17% | -4% | . | -11% | -6%
CN(C)c1ccc(/C=N/Nc2cccc(C(=O)O)c2)cc1 | 31% | ? | -30% | . | 7.9µM* | ?
CN(C)c1ccc(N=Nc2cccc(F)c2)cc1 | 6.3µM* | 8.9µM* | -10% | . | 10µM* | 4.5µM*
COc1ccc(/C=C/C(=O)NC(=S)NNC(=O)Cc2cccs2)cc1 | 41% | 13% | 6% | . | 32µM* | 6%
Cc1ccc(C)c(N2CCN(c3ccc4cc(S(=O)(=O)N5CCCCC5)ccc4n3)CC2)c1 | 35% | 11% | -17% | . | ? | ?
S=c1[nH]nc(-c2cc(-c3ccccc3)n[nH]2)n1/N=C/c1c(Cl)cccc1Cl | 6% | 45µM* | 40µM* | -12% | 4µM* | 79µM*
CC(C)OCCCNC(=O)CN1C(=O)CSc2ccc(S(=O)(=O)N3CCCCC3)cc21 | 7% | -12% | 15% | . | 3%[59 µM] | 0%
COc1ccc(-c2csc(NC(=O)CSc3n[nH]c(N)n3)n2)cc1 | 79µM* | 10µM* | -20% | ? | 8.9µM* | -8%
CN1CCCC2(CCN(C(=O)c3cc(C(F)(F)F)cc(C(F)(F)F)c3)CC2)C1 | . | . | 4% | . | -6%[12.7 µM] | .
Cc1nc2ccccc2c(=O)n1/N=C/c1c(O)ccc2oc3c(c12)CCCC3 | 4% | ? | 22µM* | . | 4%[2.33 µM] | 8%
O=[n+]1ccn([O-])c2ccccc21 | . | . | 4% | . | -6%[12.7 µM] | .
CC(=O)c1c(C)oc2ccc(NS(=O)(=O)c3cccs3)cc12 | 23% | -4% | 17% | -4% | -32% | -17%
COc1cc(O)c(C(CCN2CCCC2)c2ccc3c(c2)OCO3)c(OC)c1 (stereo not given) | -9% | ? | -7% | . | -1%[12.7 µM] | ?
COc1ccc(OC)c(S(=O)(=O)Nc2cccc(-c3ccc(N4CCCCC4)nn3)c2)c1 | ? | ? | . | . | 3.5µM* | -2%
CCCC(=O)N/C(N)=N/c1nc(C)c2cc(C)ccc2n1 | 3% | -19% | 16% | 0% | -5% | -2%
CCOc1ccc(-c2cc(-c3nc(-c4ccc(C)cc4)no3)[nH]n2)cc1 | 32% | -19% | . | . | 12%[59 µM] | 2%
Cc1[nH][nH]c(=O)c1C(c1c(C)[nH][nH]c1=O)c1cn(Cc2ccc(Cl)c(Cl)c2)c2ccccc12 | ? | 50µM* | -13% | ? | 8.9µM* | 28µM*
CN1CCc2c(sc3c2C(=O)NC(c2ccc(OC(=O)c4ccc(C(C)(C)C)cc4)cc2)N3)C1 (stereo not given) | 5% | -17% | . | . | 7.9µM* | -34%
OCC(O)/C=N/Nc1nc(N2CCCCC2)nc(N2CCCCC2)n1 (stereo not given) | 54% | -5% | 13% | . | 56µM* | -17%
COc1ccc(CN=C2NN=C(c3cccc(OC)c3)CS2)cc1 | 2% | -31% | ? | ? | ? | ?
CC[N+](C)(CC)CC(=O)OCC1C(C)C=C(C)CC1C (stereo not given) | 7% | ? | 89µM* | 13% | ? | -36%
O=C(Nc1ccc(F)cc1F)NC1CCCCCCC1 | 48% | -5% | 14% | . | 37% | 3%
CCOc1ccc(S(=O)(=O)NCCc2csc3nc(-c4cccc(C)c4)nn23)cc1 | 21% | -7% | . | . | 1%[59 µM] | -2%
